Test results: PubChem BioAssay AID540333 (Southern Research Specialized Biocontainment Screening …, 2011)
Out of some 10,000 compounds screened, about 320 (3.2%) were called active. Rule as the data show it: active = CPE inhibition mostly above about 9.1% (no sharp cut-off); inactive = mostly below about 7.2%. Many of the other results were omitted from the sample, so actives are more common in it than they were.

Test: Dengue virus cytopathic effect inhibitors, cell-based, CPE readout, HTS (AID 540333)
Conditions: Dengue virus CPE inhibition in host cells, at 20 µM; active compounds read high

Row | SMILES | CPE inhibition
1 | CCCCNC(=O)c1onc(CSc2ccccn2)c1C(=O)NCCCC | 1.85% (inactive)
2 | COc1cc(C(=O)Nc2nc(-c3ccc(Cl)cc3)c(C)s2)ccc1OCC(=O)Nc1ccc(F)cc1 | 6.33% (inactive)
3 | Fc1ccc(NC(=S)N2CCCC2)cc1Cl | 0.335% (inactive)
4 | Cc1nn(-c2ccccc2)c(N2CCCC2)c1/C=N/NC(=O)c1ccccc1O | inactive
5 | COc1cccc(NC(=S)N2CCc3cc(OC)c(OC)cc3C2COc2ccc3c(C)cc(=O)oc3c2)c1 (stereo not given) | 0.46% (inactive)
6 | CC(C)/C=N/NC(=O)c1cccc(N2CCCC2=O)c1 | 0.335% (inactive)
7 | CC(=O)Oc1ccc(N(C(C)=O)S(=O)(=O)c2cc([N+](=O)[O-])ccc2C)cc1 | inactive
8 | CCN(CC)c1ccc(/C=N/NC(=S)NCc2ccccc2)c(O)c1 | inactive
9 | CCOc1ccc(/C=C2\SC(N3CCc4ccccc4C3)=NC2=O)cc1 | 17.6% (active)
10 | Cc1ccccc1N1CCN(C(=S)c2ccc([N+](=O)[O-])cc2)CC1 | inactive
11 | COc1ccc2c(c1)OC[C@H]1[C@H]2N2C(=O)CN(Cc3ccc(F)cc3)C(=O)[C@@]2(C)[C@H]1c1ccccc1 | 12.2% (active)
12 | COCC(C)NC(=O)c1ccccc1[N+](=O)[O-] (stereo not given) | 1.6% (inactive)
13 | O=C(CSc1nnc(-c2n[nH]c3ccccc23)n1-c1ccccc1)Nc1ccccc1Cl | 19% (active)
14 | Cc1ccc(NC(=O)CSc2nn(-c3ccc(Cl)cc3)c(=S)s2)cc1S(=O)(=O)N(C)C | 2.52% (inactive)
15 | CC(C)COP(=O)(c1ccc(N(C)C)cc1)C(Nc1ccccc1)c1ccccc1 (stereo not given) | 29.1% (active)
16 | C=CCNC(=O)c1onc(CSc2ccccc2)c1C(=O)NCC=C | 0.535% (inactive)
17 | Cc1cc(/C=N\NC(=O)CC(=O)NC2CCCCC2)c(C)n1-c1cccc(Cl)c1Cl | 22.7% (active)
18 | CC(=O)c1ccc(N(C(=O)Cn2nnc(-c3ccccc3)n2)C(C(=O)NC2CCCCC2)c2ccccn2)cc1 (stereo not given) | 4.29% (inactive)
19 | Nc1cc(Cl)ccc1C(=O)OCC(=O)NC(=O)NCc1ccccc1 | 19.5% (active)
20 | COc1ccc([C@@H]2[C@@H]3C(=O)N(C(C)(C)C)C(=O)[C@@H]3[C@]3(C)C(=O)N(c4ccc(C)cc4)C(=O)N23)cc1 | inactive
21 | COc1cc2cc(CCOC(=O)c3ccco3)oc(=O)c2cc1OC | 0.275% (inactive)
22 | CCCCNC(=O)c1onc(CSc2cccc(OC)c2)c1C(=O)O | inactive
23 | N#Cc1ccc(C23CC4(C2)[C@H](CN(P(=O)(c2ccccc2)c2ccccc2)[C@@H]4c2ccccc2)C3c2ccc(Cl)nc2)cc1 (stereo not given in full) | 18.1% (active)

Row | SMILES | CPE inhibition
24 | Cc1cccn2c(=O)c(/C=C(\C#N)C(N)=O)c(N3CCN(Cc4ccc5c(c4)OCO5)CC3)nc12 | 0.905% (inactive)
25 | CCCCC(=O)Nc1cccc(NC(=S)NC(=O)Cc2ccccc2)c1 | 0.515% (inactive)
26 | O=[N+]([O-])c1ccc(N2CCOCC2)cc1SCc1ccco1 | 0.08% (inactive)
27 | CCn1cc([N+](=O)[O-])c(C(=O)N2N=C(c3ccccc3)CC2c2ccc([N+](=O)[O-])cc2)n1 (stereo not given) | 1.99% (inactive)
28 | O=C(Nc1cccc(Cl)c1)c1ccc(F)c(S(=O)(=O)NCc2ccc3c(c2)OCO3)c1 | 5.79% (inactive)
29 | Cc1ccc2[nH]c(=O)c(CN(Cc3cccs3)C(=S)NCc3ccco3)cc2c1 | 5.92% (inactive)
30 | CCn1c(SCC(=O)N/N=C/c2c[nH]c3ccccc23)nnc1-c1ccc(Cl)cc1 | 1.47% (inactive)
31 | CC(C)c1ccc(S(=O)(=O)N2CCN(C(=S)NCc3ccco3)CC2)cc1 | 13.8% (active)
32 | c1ccc2sc(Nc3nc4cc5c(cc4s3)OCO5)nc2c1 | 0.275% (inactive)
33 | COc1cccc(C2C(C#N)=C(N)Oc3cc(N)ccc32)c1OC (stereo not given) | inactive
34 | O=C([O-])c1ccc(-[n+]2c(-c3ccccc3)cc(-c3ccccc3)cc2-c2ccccc2)cc1 | 10.2% (active)
35 | O=C(CSc1nc2ccccc2s1)Nc1ccc(Cl)c(S(=O)(=O)N2CCOCC2)c1 | 0.03% (inactive)
36 | COC(=O)CCC(=O)NC(=S)Nc1ccc(S(=O)(=O)Nc2cc(OC)nc(OC)n2)cc1 | 1.88% (inactive)
37 | COc1cc(/C=C2/C(=O)NN(c3ccc(Cl)cc3)C2=O)ccc1OC(=O)c1ccco1 | 8.14% (active)
38 | O=C(NC1CCCC1)C(c1ccncc1)N(Cc1ccccc1)C(=O)c1ccc(-c2ccccc2)[nH]1 (stereo not given) | 3.1% (inactive)
39 | CCSc1nnc(CNC(=O)C23CC4CC(CC(C4)C2)C3)n1Cc1ccccc1 | 0.79% (inactive)
40 | CCOc1ccc(/C(O)=C2/C(=O)C(=O)N(CC3CCCO3)C2c2cccs2)cc1 (stereo not given) | 0.87% (inactive)
41 | Cc1cc(NC(=O)/C=C/c2ccc(Cl)cc2)no1 | inactive
42 | O=C(NNC(=S)NCc1ccccc1)c1ccc(OC(F)F)cc1 | 0.96% (inactive)
43 | COc1ccccc1NC(=O)c1c(Nc2ccccc2F)sc(C(=O)Nc2cccc(Cl)c2)c1N | 17.3% (active)
44 | O=C(CCC(=O)N1CCN(S(=O)(=O)c2ccc(Cl)cc2)CC1)Nc1ccc2ccccc2c1 | 11% (active)
45 | CCOC(=O)c1sc(N/N=C/c2ccccc2)nc1C | 0.925% (inactive)
46 | CC(/C=C/c1ccccc1F)=N\NC(=O)C(C)C | 1.25% (inactive)

Row | SMILES | CPE inhibition
47 | CC(C)=NOC(=O)c1ccc(-c2ccccc2)cc1 | 0.26% (inactive)
48 | FC(F)Oc1ccc(NC(=S)NCc2ccccc2)cc1 | inactive
49 | COc1ccccc1NC(=O)c1ccc(NS(=O)(=O)c2ccc(F)c(Cl)c2)cc1 | inactive
50 | C=CCNC(=O)c1c(CSc2ccc(Cl)cc2)noc1C(=O)NCCC | 0.85% (inactive)
51 | CCc1ccc(OCC(=O)N2c3ccccc3CCc3ccccc32)cc1 | 14.2% (active)
52 | CCCN1C(=O)/C(=N\OCC(=O)NC23CC4CC(CC(C4)C2)C3)c2ccccc21 | 22.5% (active)
53 | O=C(CNC(=O)C1CCCCC1)Nc1cc(Cl)ccc1Cl | inactive
54 | O=C(CNC(=O)C12CC3CC(CC(C3)C1)C2)N1CCN(S(=O)(=O)/C=C/c2ccccc2)CC1 | 0.155% (inactive)
55 | CC(C)(C)OC(=O)N[C@H](C(=O)OC(C)(C)C)c1ccc2ccccc2c1 | 0.425% (inactive)
56 | CCNc1ccc(C(=O)OCC(=O)NCc2ccc(C)cc2)cc1[N+](=O)[O-] | 0.91% (inactive)
57 | O=C(CSc1nc2ccccc2s1)NC1CCCc2ccccc21 (stereo not given) | 0.775% (inactive)
58 | COC(=O)c1ccc(CNC(=O)COC(=O)C2CCC(C(C)(C)C)CC2)cc1 (stereo not given) | 0.91% (inactive)
59 | CCOc1ccc(S(=O)(=O)c2c(C(=O)c3ccc(C)cc3)cnc3cc4c(cc23)OCCO4)cc1 | 3.02% (inactive)
60 | COc1ccc(-c2nn(-c3ccccc3)cc2/C=C(\C#N)S(=O)(=O)c2ccccc2)cc1OC | 0.055% (inactive)
61 | COc1ccc(NCc2ccc([N+](=O)[O-])s2)cc1 | 16.8% (active)
62 | CN(c1ccccc1)S(=O)(=O)c1cccc(NC(=O)CSc2nncn2C)c1 | 0.35% (inactive)
63 | S=C(NCC1CCCO1)Nc1ccc(Cl)cc1 (stereo not given) | 0.15% (inactive)
64 | C[C@]12C(=O)N(c3ccc(F)cc3)C(=O)N1[C@H]1c3ccccc3OC[C@@H]1[C@H]2c1ccccc1 | 1.73% (inactive)
65 | NC(=O)CSc1nc2c(c(=O)n1-c1ccccc1)C1(CCCCC1)Cc1ccccc1-2 | 13.4% (active)
66 | CCCNC(=O)Cn1nc([N+](=O)[O-])c([N+](=O)[O-])c1C | inactive
67 | Cc1ccc(CC2SC(=Nc3ccccc3)N(c3ccccc3)C2=O)cc1 (stereo not given) | 4.75% (inactive)
68 | CCOC(=O)[C@@H]1[C@H]2COc3ccc(Br)cc3[C@@H]2N2C(=O)N(c3ccc(OC)cc3)C(=O)[C@]12C | 1.7% (inactive)
69 | Cc1ccc(S(=O)(=O)c2nnn3c2nc(Nc2cccc(C)c2)c2ccccc23)cc1 | inactive

Row | SMILES | CPE inhibition
70 | CCC(=O)NC(=S)Nc1ccc(NC(=O)COc2ccccc2)cc1 | inactive
71 | CN(CC(=O)Nc1ccc(Cl)c(Cl)c1)C(=O)/C=C/c1ccc(F)cc1 | 0.95% (inactive)
72 | Cc1ccc(-n2c(SCC(N)=O)nc(O)cc2=O)cc1 | 1.35% (inactive)
73 | O=C1C2C(c3ccccc3)(C(=O)N1c1ccc(Cl)cc1)C2(c1ccccc1)c1ccccc1 (stereo not given) | 1.7% (inactive)
74 | Cn1cnc(C(=O)N2CCN(C(=O)OC(C)(C)C)CC2)c1C(=O)N1CCN(C(=O)OC(C)(C)C)CC1 | 1.25% (inactive)
75 | CCCCCCCNC(=O)C1(CC2CC(c3cccc(Br)c3)=NO2)CCNCC1 (stereo not given) | inactive
76 | O=C(CN1CCN(C(=S)NC2CCCC2)CC1)Nc1ccc(Oc2ccccc2)cc1 | 12.1% (active)
77 | O=C(Nc1cc(Cl)cc(Cl)c1)C(c1ccccc1)N1CCCCC1 (stereo not given) | 3.29% (inactive)
78 | CCOc1ccc(N2C(=O)/C(=C/c3ccco3)N(C)C2=S)cc1 | 3.13% (inactive)
79 | COc1cc(OC)cc(-c2c(-c3cccs3)c3cc(-c4cccc5[nH]ccc45)ccc3n2C)c1 | 11.7% (active)
80 | COc1ccccc1NCc1ccc([N+](=O)[O-])s1 | inactive
81 | COc1cccc(NCc2ccc([N+](=O)[O-])s2)c1 | inactive
82 | CNC(=S)Nc1cc(Cl)ccc1Oc1ccccc1 | 0.98% (inactive)
83 | O=C(Nc1nnc(-c2ccc(Cl)cc2)o1)C1=COCCO1 | 0.23% (inactive)
84 | COc1ccc(-c2nc3ccccn3c2/N=C/c2ccc(OC)c(OC)c2)cc1O | 0.31% (inactive)
85 | CCS(=O)(=O)c1nc(S(=O)(=O)c2ccc(Cl)cc2)c(N2CCc3ccccc3C2)s1 | 0.63% (inactive)
86 | N#C/C(=C\c1cccs1)c1nc2ccccc2[nH]1 | inactive
87 | CC(C)CC(=O)NC(Nc1ccc([N+](=O)[O-])cc1)C(Cl)(Cl)Cl (stereo not given) | 6.29% (inactive)
88 | O=C(NC(=S)Nc1ccc(Cc2ccncc2)cc1)c1ccccc1 | 0.355% (inactive)
89 | Cc1ccc(/C=C2\SC(=S)N(CCC(=O)NNS(=O)(=O)c3ccc(C)cc3)C2=O)cc1 | 0.18% (inactive)
90 | CCCCCCCNC(=O)C1(CC2CC(c3ccc(Cl)cc3)=NO2)CCN(C(=O)C2(C)CC2)CC1 (stereo not given) | 1.24% (inactive)
